Apoferritin bind = qHTS Assay for Identification of Novel General Anesthetics. 350,000 tested, 0.074% active. AID 485281, 2010. apoferritin/1-aminoanthracene competitive binding, fluorescence. Potency, µM (highest dose often 77.5 µM), for inactives: at the highest dose activity change, negative = displacement, hits mostly inhibitors. Ferritin light chain (Equus caballus), P02791; further: on the % scale 0 is the no-effect control and ±100 the full control effect; nearly all actives have a fitted effect of over 20% in size
Target sequence (P02791 2-175 limits assumed): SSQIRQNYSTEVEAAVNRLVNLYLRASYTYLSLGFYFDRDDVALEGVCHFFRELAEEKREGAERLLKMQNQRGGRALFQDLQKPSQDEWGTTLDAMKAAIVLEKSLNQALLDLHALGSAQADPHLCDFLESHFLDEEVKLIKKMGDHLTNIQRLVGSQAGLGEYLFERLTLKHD
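Apoferritin-based anesthetic binding model; compound displacement of fluorescent 1-AMA measured as endpoint fluorescence after 10 minutes at room temperature, scaled to free-ligand and complex controls.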
HepG2 tox-1 = qHTS for Inhibitors of TGF-b: Cytotox Counterscreen; 410,000 tested, 0.76% active; HepG2 CAGA-GFP viability, ATP luminescence, 18 h; Potency, µM (top dose mostly 46.1 µM), for the others: top-dose activity change, negative = cytotoxicity, hits mostly cytotoxic
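CellTiter-Glo luminescence gave cytotoxicity after 18 hours at 37 degrees C. The cells were HepG2 CAGA-GFP in 1% FBS DMEM, stimulated with 500 pg/mL TGF-beta after compound addition. %Activity was normalised to no-cell wells (complete cell-killing) and DMSO (no toxicity), and curves were fitted and classified.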
TGFb SMAD3 inh = qHTS for Inhibitors of TGF-b. HepG2 CAGA-GFP TGF-b/SMAD3 reporter, GFP fluorescence, 18 h; TGF-beta stimulated, 500 pg/mL final. Potency, µM (highest dose often 46.1 µM), for inactives: at the highest dose activity, negative = inhibition, actives largely listed as inhibitors. 410,000 tested, 1.2% active; further: on the % scale 0 is the no-effect control and ±100 the full control effect; nearly all actives have a fitted effect of over 65% in size
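Cell-based qHTS in HEPG2 carrying a CAGA-GFP Smad reporter; compounds added before 500 pg/mL final TGF-beta, 18 h incubation at 37 degrees C, GFP fluorescence quantified per cell by imaging cytometry.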
ATXN2 expr inh = Primary qHTS for Inhibitors of ATXN expression; HEK-293 ATXN2-luciferase reporter, luminescence, 24 h; Potency, µM (top dose mostly 57 µM), for the others: at the highest dose activity change, negative = inhibition, most hits filed as inhibitors; 360,000 tested, 0.72% active; AID 1745845, 2022; further: on the % scale 0 is the no-effect control and ±100 the full control effect; nearly all actives have a fitted effect of over 55% in size
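qHTS (up to 57 uM final) was run with 24 h compound exposure of reporter cells at 37 °C. Each well was multiplexed: SteadyGlo luminescence measured ATXN2-luciferase expression after a fluorogenic Gly-Phe-AFC viability readout (25 uM final).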
S2 tox = Viability Counterscreen for Primary qHTS for Inhibitors of ATXN expression; S2 cells (HEK-293 line with an ATXN2-luciferase reporter) viability, CellTiter-Fluor protease fluorescence, 24 h; Potency, µM (highest dose often 56.7 µM), usual class: cytotoxic; 400,000 tested, 0.49% active; AID 651635, 2014; further: nearly all actives have a fitted effect of over 40% in size
TGFb confirm = qHTS for Inhibitors of TGF-b: Confirmation of Cherry Picks. AID 720534, 2013. HepG2 CAGA-GFP TGF-b reporter, GFP fluorescence, 18 h; cells stimulated with TGF-beta, 500 pg/mL. Potency, µM (doses to about 46.1 µM), for the others: at the top dose activity, negative = inhibition, actives largely listed as inhibitors. 1,600 tested, 63% active. shares compounds with TGFb SMAD3 inh; further: on the % scale 0 is the no-effect control and ±100 the full control effect; nearly all actives have a fitted effect of over 65% in size
HepG2 tox-2 = qHTS for Inhibitors of TGF-b: Cytotox Counterscreen for Cherry Picks. shares compounds with TGFb SMAD3 inh. HepG2 CAGA-GFP viability, ATP luminescence, 18 h; cells stimulated with TGF-beta, 500 pg/mL. Potency, µM (titrated, usually from 46.1 µM), inactives show top-dose activity, negative = cytotoxicity, actives largely listed as inhibitors. 1,600 tested, 27% active. AID 720535, 2013; further: on the % scale 0 is the no-effect control and ±100 the full control effect; nearly all actives have a fitted effect of over 70% in size
CCL64 TGFb inh = qHTS for Inhibitors of TGF-b: CCL64 Cells Orthogonal Assay for Cherry Picks; shares compounds with TGFb SMAD3 inh; CCL64 CAGA-GFP reporter, TGF-b stimulated, GFP fluorescence, 18 h; Potency, µM (top dose mostly 46.1 µM), for inactives: at the highest dose activity, negative = inhibition, actives largely listed as inhibitors; 1,600 tested, 41% active; AID 720536, 2013; further: nearly all actives have a fitted effect of over 65% in size
TGFb COP inh = qHTS for Inhibitors of TGF-b: Hit Validation in HepG2 Cells using COP promoter; shares compounds with TGFb SMAD3 inh; HepG2 COP-GFP TGF-b reporter, GFP fluorescence, 18 h; cells stimulated by added recombinant TGF-beta; Potency, µM (doses to about 46.1 µM), for the others: top-dose activity, negative = inhibition, usual class: inhibitors; 1,600 tested, 3% active; AID 720537, 2013; further: nearly all actives have a fitted effect of over 70% in size
Active calls of the source: *; i = inactive; ? = inconclusive; nt = not tested or not shown; [ ] = remark or other dose. In the library only some 2.4% were active in any assay of this set; here they are far more common. The call rests on the fitted dose curve; in most records, active means well fitted curve in the direction sought with a large enough effect; inconclusive means small, poorly fitted or top-dose-only effect, or another doubt; inactive means no such curve, though single readings can be large; an effect the other way counts as inactive or inconclusive. Potency means the concentration at half of the fitted maximal effect.

SMILES	Apoferritin bind	HepG2 tox-1	TGFb SMAD3 inh	ATXN2 expr inh	S2 tox	TGFb confirm	HepG2 tox-2	CCL64 TGFb inh	TGFb COP inh
C[C@H](CCC(=O)O)C[C@H](C)C[C@H](C)C(=O)/C=C(\O)[C@H](C)C[C@H](C)C/C=C/[C@@H](C)[C@@H](O)[C@@H](C)[C@@H](O)C[C@@H]1CC[C@@](C)([C@H]2CC[C@@](C)([C@@H](C)O)O2)O1	-18%	nt	nt	nt	nt	nt	nt	nt	nt
COc1ccc2c(c1)c(=O)c(C(=O)c1ccc(Cl)cc1)cn2CC(=O)Nc1ccc2c(c1)OCCO2	-7%	1%	3%	?	?	nt	nt	nt	nt
Nc1c2c(nc3sc4c(c13)CCCCC4)CCCC2	-8%	-14%	20µM*	-14%	?	15µM*	?	?	94%
O=Cc1cn(Cc2ccccc2[N+](=O)[O-])c2ccccc12	-23%	10%	?	-29%[11.3 µM]	i	nt	nt	nt	nt
O=C1NC2C(=CC(O)C(O)C2O)c2cc3c(c(O)c21)OCO3 (stereo unspecified)	nt	-21%	-126%	?	?	0.018µM*	0.46µM*	0.073µM*	-8%
CNCC(N)C(=O)O (stereo unspecified)	-3%	nt	nt	nt	nt	nt	nt	nt	nt
COc1cc2c(c(OC)c1OC)-c1ccc(O)cc1[C@@H](NC(C)=O)CC2	nt	11%	?	-13%	?	?	8%	0.52µM*	?
O=C(N[C@H]1N=C(c2ccccc2F)c2cccc3c2N(CC3)C1=O)c1cc2ccccc2[nH]1	nt	nt	nt	46%	?	nt	nt	nt	nt
Cc1cnc(C)c(Nc2nc(C(N)Cc3ccc(C(F)(F)F)cc3)cs2)n1 (stereo unspecified)	nt	-109%	?	?	?	nt	nt	nt	nt
S=C(NCCc1ccccc1)N1Cc2cc(N3CCCCC3)ccc2-n2nncc2C1	nt	-26%	10µM*	-4%	i	?	-9%	-30%	2%
O=c1c2ccccc2nc(/C=C/c2ccc([N+](=O)[O-])o2)n1-c1ccc(O)cc1	-9%	-63%	2.8µM*	13µM*	10µM*	?	5.8µM*	2.3µM*	22%
Cc1c(C=O)c2ccccc2n1Cc1ccc(F)cc1	-21%	-31%	5.6µM*	-10%	i	1.3µM*	1.6µM*	10%	-4%
COc1ccc(CN2Cc3cc(-c4cccc(F)c4)ccc3-n3nncc3C2)cc1	nt	13%	11µM*	-2%	i	15µM*	?	?	0%
O=C1NC2C(O)C(O)C(O)C(O)C2c2cc3c(c(O)c21)OCO3 (stereo unspecified)	nt	4%	0.13µM*	0%	?	0.065µM*	?	0.18µM*	0%
COC1CC(C)C(OC)c2cc(O)cc(c2O)NC(=O)C(C)=CC=CC(C)C(OC(N)=O)C(C)=CC(C)C1OC (stereo unspecified)	nt	1%	7.1µM*	3.8µM*	?	0.52µM*	5.2µM*	4.1µM*	22%
N[C@H]1C[C@H]1c1ccccc1	2%[29.3 µM]	nt	nt	nt	nt	nt	nt	nt	nt
Cc1ccc(-c2cc(-c3ccc(C)cc3)[n+](-c3ccccc3)c(-c3ccc(C)cc3)c2)cc1	nt	-69%	1.3µM*	?	nt	1.5µM*	9.2µM*	1.6µM*	-75%
Cc1nn(-c2nccs2)c2c1C(=O)CC(C)(C)C2Br (stereo unspecified)	nt	-9%	11µM*	?	i	13µM*	?	?	34%
C[C@]12CC[C@H](O)CC1=CC[C@H]1[C@H]3CCC(=O)[C@@]3(C)CC[C@@H]12	nt	nt	nt	2%	nt	nt	nt	nt	nt
O=C(CCN1CC2CCC(CC2)C1)c1cccs1	nt	-25%	13µM*	-2%	?	2.6µM*	21µM*	2.9µM*	?
Cc1c(Cl)cccc1NC(=O)NCCOCCn1c(=O)oc2ccccc21	56%	-26%	?	-21%	i	nt	nt	nt	nt
O=C1NC(=O)N(c2ccccc2)C(=O)/C1=C\C=C\c1ccccc1	5%	-49%	7.1µM*	14µM*	14µM*	nt	nt	nt	nt
CC(C)C[C@H]1C(=O)N2CCC[C@@H]2[C@@]2(O)O[C@](NC(=O)[C@@H]3C=C4c5cccc6[nH]cc(c56)C[C@@H]4N(C)C3)(C(C)C)C(=O)N12	2%[29.3 µM]	nt	nt	nt	i	nt	nt	nt	nt
C[C@H]1[C@@H]2Cc3ccc(O)cc3[C@@]1(C)CCN2C	nt	nt	nt	-9%[288 µM]	?	nt	nt	nt	nt
COc1ccc2c3c1OC1C[C@@H](O)C=C[C@@]31CCN(C)C2 (stereo partly specified)	4%[29.3 µM]	nt	nt	1%	i	nt	nt	nt	nt
SMILES	Apoferritin bind	HepG2 tox-1	TGFb SMAD3 inh	ATXN2 expr inh	S2 tox	TGFb confirm	HepG2 tox-2	CCL64 TGFb inh	TGFb COP inh
CC(=O)OCC12CC(OC(=O)CC(C)C)C(C)=CC1OC1C(O)C(OC(C)=O)C2(C)C12CO2 (stereo unspecified)	nt	-1%	-117%	-71%	?	0.01µM*	nt	0.0052µM*	11%
c1ccc2c(c1)CC1CNCc3cccc(c31)S2 (stereo unspecified)	-11%	-30%	6%	-18%	i	nt	nt	nt	nt
CN1C(=O)[C@]23CC4=CC=C[C@H](O)[C@H]4N2C(=O)[C@@]1(CO)SS3	-6%	nt	nt	nt	nt	nt	nt	nt	nt
C=C1C(O)[C@@H]2O[C@]3(CC[C@H](/C=C/C(C)[C@@H]4CC(C)=CC5(O[C@H](C[C@@](C)(O)C(=O)O)CCC5O)O4)O3)CC[C@H]2O[C@@H]1C(O)CC(C)[C@H]1OC2(CCCCO2)CCC1C (stereo partly specified)	nt	-71%	0.089µM*	0.32µM*	?	0.021µM*	0.052µM*	0.082µM*	?
C/C=C1/C[N@@+]2(C)CC[C@]34C(=C(C=O)[C@H]1C[C@H]32)Nc1ccccc14	-1%	nt	nt	nt	nt	nt	nt	nt	nt
C=C(C)[C@@]12OC3(c4ccccc4)O[C@@H]1C1[C@@H]4O[C@]4(CO)[C@@H](O)[C@]4(O)C(=O)C(C)=C[C@H]4[C@@]1(O3)[C@H](C)[C@H]2OC(=O)/C=C/C=C/c1ccccc1 (stereo partly specified)	nt	-87%	-98%	-10%	?	?	?	?	-6%
